# Test results: PubChem BioAssay
# Values without a mark were called inactive. Unless noted, the rule behind the calls is not given here.
# System: not listed separately
# Experiment: circadian clock period modulators, cell-based, LOPAC library, luminescence reporter (AID 2774);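 note: values are relative to mean of DMSO wells on each plate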
# Conditions: circadian reporter cells, at 7 µM, actives lie on both sides
row,SMILES,period change [h]
1,CCn1cc(C(=O)O)c(=O)c2ccc(C)nc21,-0.11
2,CC(N)C(=O)OC(C)(C)Cc1ccc(Cl)cc1 (centres undefined),-0.005
3,CC1OC1P(=O)(O)O (centres undefined),-0.1

# System: Hepatitis C virus NS3 helicase
# Experiment: HCV NS3 helicase inhibitors, primary screen, biochemical, fluorescence polarization, LOPAC1280 library (AID 687035; in the data active = inhibition above about 37%)
# Conditions: Purified HCV NS3 helicase, Cy5-dT15 ssDNA binding fluorescence polarization; stronger effect = higher value; concentration not given here
row,SMILES,inhibition [%]
1,CCn1cc(C(=O)O)c(=O)c2ccc(C)nc21,-5
2,CC(N)C(=O)OC(C)(C)Cc1ccc(Cl)cc1 (centres undefined),-4
3,CC1OC1P(=O)(O)O (centres undefined),-2

# System: not listed separately
# Experiment: Cy5 fluorescence quenching or enhancement artefacts, artefact control for HCV NS3 helicase inhibitor project, biochemical, LOPAC1280 (AID 687037)
# Conditions: Cy5-DNA-NS3h complex fluorescence interference counterscreen
row,SMILES,fluorescence ratio (interference)
1,CCn1cc(C(=O)O)c(=O)c2ccc(C)nc21,1
2,CC(N)C(=O)OC(C)(C)Cc1ccc(Cl)cc1 (centres undefined),1
3,CC1OC1P(=O)(O)O (centres undefined),1

# System: Aerobactin synthetase IucA (Klebsiella pneumoniae hvKP1)
# Experiment: Biochemical IucA enzyme inhibition primary screen of the Spectrum library (AID 1346200);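 note: 100% = wells without compound and 0% = wells lacking enzyme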
# Conditions: malachite green pyrophosphate, A620, at 8 µM, stronger effect = lower value
row,SMILES,activity remaining [%]
1,O=c1[nH]cc(F)c(=O)[nH]1,96.1
2,NC1(C(=O)O)CC1,94.3
3,Oc1ccc(/C=C/c2cc(O)cc(O)c2)cc1,110
4,Cc1cc(N)c2ccccc2[n+]1CCCCCCCCCC[n+]1c(C)cc(N)c2ccccc21,82.6
5,CC1(C)NC(=O)N(c2ccc([N+](=O)[O-])c(C(F)(F)F)c2)C1=O,124
6,c1ccc2c(c1)CCCC2C1=NCCN1 (centres undefined),110
7,OC(CCN1CCCCC1)(c1ccccc1)C1CCCCC1 (centres undefined),97.3
8,N[C@@H](CC(=O)N1CCn2c(nnc2C(F)(F)F)C1)Cc1cc(F)c(F)cc1F,110
9,CC(=O)NCCc1c[nH]c2ccc(O)cc12,113
10,NC(CO)C(=O)NNCc1ccc(O)c(O)c1O (centres undefined),109
11,CCCC(C(=O)OCCN(CC)CC)(c1ccccc1)c1ccccc1,105
12,CN1CCN(C2=Nc3cc(Cl)ccc3Nc3ccccc32)CC1,120
13,CCn1nc(C(=O)O)c(=O)c2cc3c(cc21)OCO3,112
14,C[n+]1cc2c3c(ccc2c2ccc4cc5c(cc4c21)OCO5)OCO3,97.5
15,CC1=NS(=O)(=O)c2cc(Cl)ccc2N1,107
16,CCC1(C)CC(=O)NC1=O (centres undefined),123
17,CCCCCCCCCCCCCC(=O)O[C@@H]1[C@@H](C)[C@@]2(O)[C@@H](C=C(CO)C[C@]3(O)C(=O)C(C)=C[C@@H]23)[C@@H]2C(C)(C)[C@]12OC(C)=O,115
18,CCn1cc(C(=O)O)c(=O)c2ccc(C)nc21,117
19,CCCCC[C@H](CC(=O)NO)C(=O)N[C@H](C(=O)N1CCC[C@H]1CO)C(C)C,109
20,N[C@@H]1CONC1=O,102

row,SMILES,activity remaining [%]
1,N=C(N)SCCN,98.6
2,CC[C@@]1(C2O[C@@H](C3O[C@@](O)(CC)[C@H](C)C[C@@H]3C)C[C@@H]2C)CC[C@H]([C@]2(C)CCC3(C[C@H](O)[C@@H](C)[C@@H]([C@H](C)[C@@H](OC)[C@H](C)C(=O)O)O3)O2)O1 (some centres undefined),112
3,CC(C)[N+](C)(CCOC(=O)C1c2ccccc2Oc2ccccc21)C(C)C,105
4,NS(=O)(=O)c1cc2c(cc1Cl)NCNS2(=O)=O,103
5,CN1C(=O)CC[C@H]1c1cccnc1,101
6,CN1CCN(CCCN2c3ccccc3Sc3ccc(Cl)cc32)CC1,123
7,NC/C=C/C(=O)O,107
8,Cn1cnc([N+](=O)[O-])c1Sc1ncnc2nc[nH]c12,113
9,COc1cc([C@@H]2c3cc4c(cc3[C@H](O)[C@H]3COC(=O)[C@H]23)OCO4)cc(OC)c1OC,102
10,C[N+]1(C)C2CC(OC(=O)[C@@H](CO)c3ccccc3)CC1C1OC12 (some centres undefined),102
11,CCCNC(C)C(=O)Nc1ccccc1C (centres undefined),82
12,CC(N)C(=O)OC(C)(C)Cc1ccc(Cl)cc1 (centres undefined),86.1
13,Fc1ccc(C(c2ccc(F)cc2)N2CCN(C/C=C/c3ccccc3)CC2)cc1,117
14,CN(C)[C@@H]1C(=O)C(C(N)=O)=C(O)[C@@]2(O)C(=O)C3=C(O)c4c(O)ccc(Cl)c4[C@@H](O)[C@H]3C[C@@H]12,97
15,Fc1ccc([C@@H]2CCNC[C@H]2COc2ccc3c(c2)OCO3)cc1,108
16,CN(C)CCC=C1c2ccccc2C=Cc2ccccc21,111
17,CC1OC1P(=O)(O)O (centres undefined),94.8
18,CNCCC(Oc1ccc(C(F)(F)F)cc1)c1ccccc1 (centres undefined),96.1
19,NCCCCCC(=O)O,113
20,O=C(O)C1=CC(=C(c2ccc(O)c(C(=O)O)c2)c2ccc(O)c(C(=O)O)c2)C=CC1=O,101
